Out of some 2,400 compounds screened, about 220 (9.2%) were called active. This is one part of a sample in which actives are shown more often than they occur.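 Rule for the calls: active = signal change above the mean of dofetilide-free buffer controls plus 3 SD, so a positive margin; inactive = the rest.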
Experiment: thallium signal changes without hERG – cell-based, CHO-K1 parental line, FluxOR thallium flux, counter-screen for hERG block protection project, confirmation (AID 1839);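 note: compounds applied alone with no dofetilide to cells lacking hERG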
Settings: CHO-K1 parental cells, FluxOR thallium flux fluorescence; at 10 µM

SMILES | signal change vs control minus 3*SD hit threshold (margin above threshold, higher = more increase)
Cc1ccc2[nH]c3c(c2c1)CNCC3 | -32% (inactive)
CCc1cc2cc(C)cc(C)c2[nH]c1=S | -11.2% (inactive)
Cc1cccc(NC(=S)N/N=C2\CC(C)(C)Oc3ccc(O)cc32)c1 | -19.7% (inactive)
Cc1nn(-c2ccccc2)c(N2CCCC2)c1/C=N/O | -24.6% (inactive)
N#Cc1cccc(N=c2ssnc2Cl)c1 | -30.2% (inactive)
CCc1ccc2[nH]c(=O)c(-c3ccccc3)c(O)c2c1 | -28.9% (inactive)
CC(=O)c1ccc(S(=O)(=O)NCc2ccc(C(=O)N(C)CC(=O)Nc3cccc(F)c3)cc2)cc1 | -20.8% (inactive)
Cc1cccc(NC(=O)CN2C(=O)S/C(=C\c3ccc(-c4cccc(C(=O)O)c4C)o3)C2=O)c1 | -29.7% (inactive)
C=C(C)CNC(=S)NN=C1c2ccccc2-c2ccccc21 | -25% (inactive)
Cc1cccc(C(=O)NC(=S)N2CCc3ccccc3C2)c1 | -1.3% (inactive)
CCOC(=O)c1c(NC(=S)NC)sc2c1CC(C)(C)SC2 | 22.5% (active)
CCOC(=O)c1sc2ncnc(NCC(c3cccs3)N(C)C)c2c1C (configuration not stated) | 3.3% (active)
Cc1ccc2c(c1)c1nnc(SCC(=O)Nc3ccc(N(C)C)cc3)nc1n2CC(=O)O | -28.5% (inactive)
CCC1(c2ccccc2)NC(=S)N(c2ccc(C)cc2)N1 (configuration not stated) | 48.2% (active)
S=c1nc(-c2ccccc2)[nH]n1-c1ccccc1 | 16.8% (active)
Cc1cccc(NC(=O)CCNC(=O)c2ccco2)c1C | -27.7% (inactive)
CSc1nc(=S)cc(C)[nH]1 | -16.8% (inactive)
Clc1ccc(Nc2nc3cccnc3s2)cc1 | -29.8% (inactive)
CS(=O)(=O)N1CCN(c2ccccc2NC(=O)Nc2cccc(Cl)c2)CC1 | -32.6% (inactive)
Cc1ccccc1C(=O)Nc1nc(=S)ss1 | 9.5% (active)
CC(C)Nc1nc(SCC(N)=O)nc(N2CCOCC2)n1 | -27.8% (inactive)
COc1cccc(C=Nc2cc(C)cc(C)c2)c1O | -7.5% (inactive)
Cc1ccc(-c2csc(=S)[nH]2)cc1 | 59.2% (active)
CC/C(=N\NC(=S)Nc1cccc(C)c1)c1ccccc1 | -31.9% (inactive)
Nc1nc(O)c(N=Nc2ccc(S(N)(=O)=O)cc2)c(=O)[nH]1 | -32% (inactive)
CCCCOc1ccc(-c2c(C#N)c(N)[nH]c(=S)c2C#N)cc1 | -44.5% (inactive)
CCCn1c(SCC(=O)N2CCN(C(C)=O)CC2)nc2sc3c(c2c1=O)CCC3 | -6.2% (inactive)

— PubChem BioAssay AID1839 (Johns Hopkins Ion Channel Center, 2009)
